Laboratory results as given in PubChem BioAssay (NCATS).
Results filed as inconclusive are left out. Entries that show only a call come without a potency. Activity calls are given as the source filed them. Calls follow the shape of the dose curve; as a rule, active = well fitted inhibition curve with a large enough effect; inconclusive = small, poorly fitted or top-dose-only effect; inactive = flat fitted curve, though single readings scatter. Where a SMILES comes first, the peptide text is derived from it. Bridges are numbered along the chain shown (N, C = ends). [ ]: non-standard residue; d: D form. hArg = N=C(N)NCCCC[C@H](N)C(=O)O; Mpa = O=C(O)CCS

Legend:
Test in all cases: qHTS profiling for inhibitors of Plasmodium falciparum proliferation (AID 504749); also: nearly all actives have a fitted effect of over 60% in size
Details in all cases: P. falciparum in erythrocytes, SYBR Green DNA, 72 h; series mostly up to 28.7 µM
DIV30 = tested on: DIV30
In short: (§1)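 Parasite proliferation within erythrocytes, 72 h exposure. Endpoint: SYBR Green I fluorescence after overnight lysis at room temperature. Controls: 0.29 uM artemisinin, DMSO.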

Dd2 = tested on: Dd2
In short: as §1

ECU = tested on: ECU
In short: as §1

FAB9 = tested on: FAB9
In short: as §1

GB4 = tested on: GB4
In short: as §1

HB3 = tested on: HB3
In short: as §1

ICS = tested on: ICS
In short: as §1

JCK = tested on: JCK
In short: as §1

N140 = tested on: N140
In short: as §1

P93_24 = tested on: P93_24
In short: as §1
Potency is read from the fitted curve at half-maximal effect.

Structure (SMILES)	outcome (DIV30)	Potency (Dd2)	Potency (ECU)	Potency (FAB9)	Potency (GB4)	Potency (HB3)	Potency (ICS)	Potency (JCK)	Potency (N140)	Potency (P93_24)
Cc1cccc(Nc2ccccc2C(=O)O)c1C	inactive	inactive	inactive	inactive	inactive	inactive	inactive	inactive	inactive	inactive
CNc1c2c(nn1C)CCCC2	inactive	inactive	inactive	inactive	inactive	inactive	inactive	inactive	inactive	inactive
CC1CCN(CCCC(=O)c2ccc(F)cc2)CC1	inactive	inactive	inactive	inactive	inactive	inactive	inactive	inactive	inactive	inactive
NS(=O)(=O)c1cc2c(cc1C(F)(F)F)NCNS2(=O)=O	inactive	inactive	inactive	inactive	inactive	inactive	inactive	inactive	inactive	inactive
CC[N+](CC)(CC(=O)Nc1c(C)cccc1C)Cc1ccccc1	inactive	inactive	inactive	inactive	inactive	inactive	inactive	inactive	inactive	inactive
CCN(CC)C(=O)c1cccc(C)c1	inactive	inactive	inactive	inactive	inactive	inactive	inactive	inactive	inactive	inactive
CC1CCc2cc(F)cc3c(=O)c(C(=O)O)cn1c23 (stereo not given)	inactive	inactive	inactive	inactive	inactive	inactive	inactive	inactive	inactive	inactive
Cn1c([N+](=O)[O-])cnc1COC(N)=O	inactive	inactive	inactive	inactive	inactive	inactive	inactive	inactive	inactive	inactive
O[C@@H]1CO[C@H]2[C@@H]1OC[C@@H]2O	inactive	inactive	inactive	inactive	inactive	inactive	inactive	inactive	inactive	inactive
O=C(O)c1ccc(OCCCOc2ccc(C(=O)O)cc2)cc1	inactive	inactive	inactive	inactive	inactive	inactive	inactive	inactive	inactive	inactive
O=C(CCBr)N1CCN(C(=O)CCBr)CC1	inactive	inactive	inactive	inactive	inactive	inactive	inactive	inactive	inactive	inactive
NNc1nnc(NN)c2ccccc12	inactive	inactive	inactive	inactive	inactive	inactive	inactive	inactive	inactive	inactive
CC(C)c1cc2c(cc1S(=O)(=O)O)[C@@]1(C)CCC[C@@](C)(C(=O)O)[C@@H]1CC2	inactive	inactive	inactive	inactive	inactive	inactive	inactive	inactive	inactive	inactive
COC(=O)c1ccc(O)cc1	inactive	inactive	inactive	inactive	inactive	inactive	inactive	inactive	inactive	inactive
FC(F)(F)C(Cl)Br (stereo not given)	inactive	inactive	inactive	inactive	inactive	inactive	inactive	inactive	inactive	inactive
O=C(O)c1ccccc1OP(=O)(O)O	inactive	inactive	inactive	inactive	inactive	inactive	inactive	inactive	inactive	inactive
CCCCCCCCCCCCCCCCCCO	inactive	inactive	inactive	inactive	inactive	inactive	inactive	inactive	inactive	inactive
NC(=O)[C@@H]1CSSCCC(=O)N[C@@H](CCCCN=C(N)N)C(=O)NCC(=O)N[C@@H](CC(=O)O)C(=O)N[C@@H](Cc2c[nH]c3ccccc23)C(=O)N2CCC[C@H]2C(=O)N1 ([Mpa][hArg]GDWPC-NH2; disulfide 1-7)	inactive	inactive	inactive	inactive	inactive	inactive	inactive	inactive	inactive	inactive
C[C@@H](N)C(=O)O	inactive	inactive	inactive	inactive	inactive	inactive	inactive	inactive	inactive	inactive
CC(=O)NCc1c(I)c(NC(C)=O)c(I)c(C(=O)O)c1I	inactive	inactive	inactive	inactive	inactive	inactive	inactive	11.2 µM (active)	inactive	inactive
O=C(O)Cc1cn(-c2ccccc2)nc1-c1ccc(Cl)cc1	inactive	inactive	inactive	inactive	inactive	inactive	inactive	inactive	inactive	inactive
Cc1ccsc1C(=CCCN1CCC[C@@H](C(=O)O)C1)c1sccc1C	inactive	inactive	inactive	inactive	inactive	inactive	inactive	inactive	inactive	inactive
COc1ccc(NS(=O)(=O)c2ccc(N)cc2)nn1	inactive	inactive	inactive	inactive	inactive	inactive	inactive	inactive	inactive	inactive
Cc1c(NC(=O)c2cccnc2)c(=O)n(-c2ccccc2)n1C	inactive	inactive	inactive	inactive	inactive	inactive	inactive	inactive	inactive	inactive
NC(N)=NS(=O)(=O)c1ccc(N)cc1	inactive	inactive	inactive	inactive	inactive	inactive	inactive	inactive	inactive	inactive

Structure (SMILES)	outcome (DIV30)	Potency (Dd2)	Potency (ECU)	Potency (FAB9)	Potency (GB4)	Potency (HB3)	Potency (ICS)	Potency (JCK)	Potency (N140)	Potency (P93_24)
CCOc1cc(NC(C)=O)ccc1C(=O)OC	inactive	inactive	inactive	inactive	inactive	inactive	inactive	inactive	inactive	inactive
O=C(O)CCCc1ccccc1	inactive	inactive	inactive	inactive	inactive	inactive	inactive	inactive	inactive	inactive
C[C@@H]1CCC[C@H](C)N1	inactive	inactive	inactive	inactive	inactive	inactive	inactive	inactive	inactive	inactive
Cc1c(C(=O)NCCO)[n+](=O)c2ccccc2n1[O-]	inactive	inactive	inactive	inactive	inactive	inactive	inactive	inactive	inactive	inactive
O=C(O)c1ccccc1C(=O)Nc1ccc(S(=O)(=O)Nc2nccs2)cc1	inactive	inactive	inactive	inactive	inactive	inactive	inactive	inactive	inactive	inactive
O=C(O)CCC(=O)O	inactive	inactive	inactive	inactive	inactive	inactive	inactive	inactive	inactive	inactive
CCN(CC)S(=O)(=O)c1ccc(C(=O)O)cc1	inactive	inactive	inactive	inactive	inactive	inactive	inactive	inactive	inactive	inactive
CCCC(O)C(CC)CO (stereo not given)	inactive	inactive	inactive	inactive	inactive	inactive	inactive	inactive	inactive	inactive
O=c1[nH]c2cc(C(F)(F)F)c(N3CCOCC3)cc2n(CP(=O)(O)O)c1=O	inactive	inactive	inactive	inactive	inactive	inactive	inactive	inactive	inactive	inactive
CC(N)CCCC(C)(C)O (stereo not given)	inactive	inactive	inactive	inactive	inactive	inactive	inactive	inactive	inactive	inactive
O=C(Cn1ccnc1[N+](=O)[O-])NCCO	inactive	inactive	inactive	inactive	inactive	inactive	inactive	inactive	inactive	inactive
OC[C@@H](O)[C@@H](O)[C@H](O)[C@H](O)CO	inactive	inactive	inactive	inactive	inactive	inactive	inactive	inactive	inactive	inactive
Cc1onc(-c2ccccc2)c1-c1ccc(S(N)(=O)=O)cc1	inactive	inactive	inactive	inactive	inactive	inactive	inactive	inactive	inactive	inactive
Nc1ccncc1N	inactive	inactive	inactive	inactive	inactive	inactive	inactive	inactive	inactive	inactive
CC(C)C[C@@H](N)C(=O)O	inactive	inactive	inactive	inactive	inactive	inactive	inactive	inactive	inactive	inactive
CC(=O)Nc1ccccc1	inactive	inactive	inactive	inactive	inactive	inactive	inactive	inactive	inactive	inactive
CCCCCC(N)=O	inactive	inactive	inactive	inactive	inactive	inactive	inactive	inactive	inactive	inactive
COc1ccc2cc(CCC(C)=O)ccc2c1	inactive	inactive	inactive	inactive	inactive	inactive	inactive	inactive	inactive	inactive
O=C1c2cccc(O)c2C(=O)c2c(O)cccc21	inactive	inactive	inactive	inactive	inactive	inactive	inactive	inactive	inactive	inactive
NS(=O)(=O)c1ccc(NC(=O)CCC(=O)O)cc1	inactive	inactive	inactive	inactive	inactive	inactive	inactive	inactive	inactive	inactive
CC(O)CCCCn1c(=O)c2c(ncn2C)n(C)c1=O (stereo not given)	inactive	inactive	inactive	inactive	inactive	inactive	inactive	inactive	inactive	inactive
O=C(O)Cc1ccc(CCNS(=O)(=O)c2ccc(Cl)cc2)cc1	inactive	inactive	inactive	inactive	inactive	inactive	inactive	inactive	inactive	inactive
CCc1cccc(CC)c1NC(=O)CN(CC(=O)O)CC(=O)O	inactive	inactive	inactive	inactive	inactive	inactive	inactive	inactive	inactive	inactive
NNC(=O)CP(=O)(c1ccccc1)c1ccccc1	inactive	inactive	inactive	inactive	inactive	inactive	inactive	inactive	inactive	inactive
Cc1ccccc1N=Nc1ccc(N=Nc2c(O)ccc3ccccc23)c(C)c1	inactive	inactive	inactive	inactive	inactive	inactive	inactive	inactive	inactive	inactive
